Assay [1] in a line: Nuclear factor erythroid 2-related factor 2/antioxidant responsive element (Nrf2/ARE) small molecule agonists: qHTS cell viability counter screen in human keratinocytes (AID 1919968; active = well fitted curve in the direction sought with a large enough effect in the repeat runs; an effect the other way counts as inactive or inconclusive; also: nearly all actives have a fitted effect of over 55% in size; also: potency is read from the fitted curve at half-maximal effect). The essentials: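 KeratinoSens HaCaT cells, 1,500/well, preincubated 5 h, then exposed to compounds in DMSO for 23 h at 37 C/5% CO2. Viability read as CellTiter-Fluor fluorescence after 1 h, in the same wells as the ARE-luciferase read.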

Assay [2] can be described thus: Nuclear factor erythroid 2-related factor 2/antioxidant responsive element (Nrf2/ARE) small molecule agonists: luciferase reporter gene qHTS assay in human keratinocytes (AID 1919969). Also: nearly all actives have a fitted effect of over 35% in size.
Assay [3] has as its target Gonadotropin-releasing hormone receptor (Homo sapiens) (UniProt P30968). The experiment in a line: Human gonadotropin-releasing hormone receptor (GnRHR) small molecule agonists, calcium flux assay in GnRHR-HEK293 cells (AID 1920063). Also: nearly all actives have a fitted effect of over 35% in size. The essentials:
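HEK293 cells stably expressing human GnRHR were dye-loaded for 1 h at 37 C. Compound was added in agonist mode and fluorescence (Ex/Em 480/540) recorded kinetically for 3 min. Fifteen concentrations, triplicates.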

In assay [4] the target is KiSS-1 receptor (Homo sapiens) (UniProt Q969F8). Nature of the assay: Human kisspeptin (KISS1R) small molecule agonists, calcium flux assay in KISS1R-HEK293 cells (AID 1920064; active = well fitted curve in the direction sought with a large enough effect in the repeat runs; an effect the other way counts as inactive or inconclusive). A digest of the protocol: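 HEK293 cells stably expressing human KISS1R were loaded with calcium dye for 1 h at 37 C, then given compound; fluorescence (Ex/Em 480/540) was read kinetically for 3 min. Fifteen concentrations, triplicate.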

Assay [5] can be described thus: G protein-coupled receptor (GPCR) small molecule agonists, calcium flux assay: HEK293 wild type cell line counter screen (AID 1920065). A digest of the protocol: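 Wild-type HEK293 cells plated 18 h, loaded with calcium dye 1 h at 37 C, then compounds added in agonist mode (ATP as positive control). Kinetic fluorescence Ex/Em 480/540 recorded 3 min at 1 sec intervals; 15 concentrations, triplicate.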

Assay [6] can be described thus: p53 small molecule agonists, cell-based qHTS assay with rat liver microsomes (AID 1963578). A digest of the protocol:
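Compound in DMSO added to p53RE-bla cells 5 h post-plating; rat microsomes/NADPH 0.5 mg/mL final; 16 h, 37 C; LiveBLAzer 2 h RT.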

The nature of assay [7]: p53 small molecule agonists, cell-based qHTS assay with human liver microsomes: qHTS cell viability counter screen (AID 1963579). Also: nearly all actives have a fitted effect of over 45% in size. Also: potency is read from the fitted curve at half-maximal effect. A digest of the protocol:
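HLM-supplemented (0.5 mg/mL final) and NADPH-supplemented (0.5 mg/mL final) p53RE-bla cultures, 4,000 cells per well, were dosed with compounds in DMSO for 16 h at 37 C; luminescent ATP detection (CellTiter-Glo, 30 min, room temperature) quantified surviving cells.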

Assay [8] in a line: p53 small molecule agonists, cell-based qHTS assay with rat liver microsomes: qHTS cell viability counter screen (AID 1963580). Also: nearly all actives have a fitted effect of over 45% in size. A digest of the protocol: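 In HCT-116 cells carrying a p53 response element-bla reporter, compounds were metabolically activated in situ by rat liver microsomes with NADPH over 16 h. Cell ATP content then served as the cytotoxicity measure.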
The nature of assay [9]: p53 small molecule agonists, cell-based qHTS assay: qHTS cell viability counter screen (AID 1963581). Also: nearly all actives have a fitted effect of over 45% in size. A digest of the protocol: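 p53RE-bla HCT-116 cells, compounds added 5 h after plating and incubated 16 h at 37 C. Cytotoxicity measured in the same wells as intracellular ATP by CellTiter-Glo luminescence after 30 min at room temperature.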
Assay [10] is described as follows: p53 small molecule agonists, cell-based qHTS assay (AID 1963582; active = well fitted activation curve with a large enough effect in the signal ratio in the repeat runs, not every such curve was filed as active; the % refers to the signal ratio). The essentials: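 p53RE-bla reporter cells, compounds added in DMSO after 5 h plating, incubated 16 h at 37 C. Beta-lactamase read via 2 h room-temperature LiveBLAzer B/G FRET substrate, fluorescence intensity.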
In assay [11] the target is 5-hydroxytryptamine receptor 2A (Homo sapiens) (UniProt P28223). The experiment in a line: 5-hydroxytryptamine receptor 2A (HTR2A) small molecule agonists, cell-based qHTS assay (AID 1963587). Also: nearly all actives have a fitted effect of over 30% in size. The essentials: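 HTR2A-CHO cells, plated 18 h at 37 C/5% CO2, dye-loaded 1 h at 37 C; compounds in DMSO added by pin tool (agonist mode). Intracellular calcium flux read as kinetic fluorescence on FDSS over 2 min at 1 s intervals.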

Assay [12] concerns the target Muscarinic acetylcholine receptor M1 (Homo sapiens) (UniProt P11229). Nature of the assay: Cholinergic receptor muscarinic 1 (CHRM1) small molecule antagonists, cell-based qHTS assay (AID 1963588). Also: nearly all actives have a fitted effect of over 40% in size. Also: potency is read from the fitted curve at half-maximal effect. The essentials:
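CHRM1-CHO calcium-flux assay, antagonist mode. Cells were seeded 18 h, dye-loaded 1 h at 37 C and given compound for 5 min at RT, then acetylcholine was added at 50nM. FDSS fluorescence was read 3 min; 15 concentrations, three runs.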

Assay [13] shares this target. The experiment in a line: Cholinergic receptor muscarinic 1 (CHRM1) small molecule agonists, cell-based qHTS assay (AID 1963589). Also: nearly all actives have a fitted effect of over 35% in size. The essentials:
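CHO cells stably expressing human CHRM1 were loaded with calcium dye for 1 h at 37 C, then compound was added in agonist mode. Intracellular calcium fluorescence was followed kinetically at 1 s intervals. Fifteen concentrations were tested in three independent runs.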

Assay [14] in a line: cAMP Responsive Elements (CRE) small molecule agonists, cell-based qHTS assay (AID 1963590). The essentials:
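CRE-bla HEK 293T cells, 2,000/well in DMEM with 10% dialyzed FBS and 25 mM HEPES, pre-incubated 18 h at 37 C, then exposed to compound 3 h at 37 C. Beta-lactamase reporter read with LiveBLAzer B/G FRET substrate after 2 h at room temperature.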

A short description of assay [15]: cAMP Responsive Elements (CRE) small molecule antagonists, cell-based qHTS assay (AID 1963591; active = well fitted inhibition curve with a large enough effect in the signal ratio in the repeat runs, not every such curve was filed as active; the % refers to the signal ratio). The essentials:
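CRE-bla HEK293T cells plated 18 h, then given compound plus NKH477 at 0.25 uM final for 3 h at 37C. Beta-lactamase reporter read with LiveBLAzer B/G FRET substrate after 2 h at room temperature.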

For assay [16], the target named is Beta-2 adrenergic receptor (Homo sapiens) (UniProt P07550). Nature of the assay: Adrenergic beta2 receptor (ADRB2) small molecule antagonists, cell-based qHTS assay (AID 1963592). Also: series mostly up to about 92 µM; nearly all actives have a fitted effect of over 50% in size. The essentials:
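Cells (CHO, stable ADRB2 overexpression) incubated 18-20hr at 37C; compounds added from DMSO; agonist mix (1nM isoproterenol, 100uM IBMX, 25uM Ro-20-1724) added; 0.5hr RT; d2-cAMP and anti-cAMP-cryptate added; 1hr RT; 665/615 nm read.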

Assay [17] has as its target D(2) dopamine receptor (Homo sapiens) (UniProt P14416). Nature of the assay: Dopamine D2 receptor (DRD2) small molecule agonists, cell-based qHTS assay (AID 1963594). Also: nearly all actives have a fitted effect of over 35% in size. A digest of the protocol: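 HEK293 cells stably expressing DRD2 were cultured 24 h at 37 C, then given Ro20-1724 (0.1 mM final) and compounds for 10 min at room temperature. NKH477 (200nM) was then added for 30 min. cAMP was read by HTRF.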

Assay [18] has as its target 5-hydroxytryptamine receptor 2A (Homo sapiens) (UniProt P28223). Nature of the assay: 5-hydroxytryptamine receptor 2A (HTR2A) small molecule antagonists, cell-based qHTS assay (AID 1963586). Also: nearly all actives have a fitted effect of over 45% in size. A digest of the protocol:
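Antagonist-mode intracellular calcium assay: DOI (4 nM) added after 5 min compound pre-incubation at room temperature to dye-loaded HTR2A-CHO cells. Fluorescence followed for 3 min, sampled every second.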

Assay [19] addresses D(2) dopamine receptor (Homo sapiens) (UniProt P14416). The experiment in a line: Dopamine D2 receptor (DRD2) small molecule antagonists, cell-based qHTS assay (AID 1963595; active = well fitted inhibition curve with a large enough effect in the signal ratio in the repeat runs, with a control signal flat; the % refers to the signal ratio). A digest of the protocol:
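HEK293 cells stably expressing DRD2 were preincubated with 0.1 mM Ro20-1724, then with compound for 10 min at room temperature. Cells were stimulated with 200 nM NKH477 plus 12 nM quinpirole for 30 min, and cAMP was read by HTRF.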

Molecules are shown by their SMILES. Results filed as inconclusive are left out. Activity calls are given as the source filed them. Unless noted, calls follow the shape of the full dose curve.

Chain of Gonadotropin-releasing hormone receptor (Homo sapiens) (P30968 whole entry, looked up): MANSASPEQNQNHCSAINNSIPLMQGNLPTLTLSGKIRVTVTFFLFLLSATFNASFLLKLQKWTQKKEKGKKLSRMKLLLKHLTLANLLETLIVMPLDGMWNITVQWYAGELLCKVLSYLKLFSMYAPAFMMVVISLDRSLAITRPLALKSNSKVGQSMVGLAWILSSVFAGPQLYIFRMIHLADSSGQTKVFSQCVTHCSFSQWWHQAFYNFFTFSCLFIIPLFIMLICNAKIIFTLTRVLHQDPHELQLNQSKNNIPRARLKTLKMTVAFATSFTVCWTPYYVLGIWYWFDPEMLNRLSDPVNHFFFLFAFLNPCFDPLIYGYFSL
Chain of 5-hydroxytryptamine receptor 2A (Homo sapiens) (P28223 whole entry, looked up): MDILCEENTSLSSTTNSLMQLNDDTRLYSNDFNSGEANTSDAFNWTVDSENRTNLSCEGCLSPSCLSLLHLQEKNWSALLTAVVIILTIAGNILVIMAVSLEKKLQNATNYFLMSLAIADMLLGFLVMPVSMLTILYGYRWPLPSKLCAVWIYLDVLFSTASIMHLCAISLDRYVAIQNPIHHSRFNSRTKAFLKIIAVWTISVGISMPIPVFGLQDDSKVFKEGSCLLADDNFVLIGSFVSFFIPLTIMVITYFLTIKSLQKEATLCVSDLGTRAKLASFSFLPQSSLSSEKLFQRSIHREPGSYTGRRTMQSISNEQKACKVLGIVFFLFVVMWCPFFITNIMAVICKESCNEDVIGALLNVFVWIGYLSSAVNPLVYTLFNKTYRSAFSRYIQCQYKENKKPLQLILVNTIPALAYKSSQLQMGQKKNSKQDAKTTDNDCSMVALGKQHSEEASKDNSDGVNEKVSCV
Chain of KiSS-1 receptor (Homo sapiens) (Q969F8 whole entry, looked up): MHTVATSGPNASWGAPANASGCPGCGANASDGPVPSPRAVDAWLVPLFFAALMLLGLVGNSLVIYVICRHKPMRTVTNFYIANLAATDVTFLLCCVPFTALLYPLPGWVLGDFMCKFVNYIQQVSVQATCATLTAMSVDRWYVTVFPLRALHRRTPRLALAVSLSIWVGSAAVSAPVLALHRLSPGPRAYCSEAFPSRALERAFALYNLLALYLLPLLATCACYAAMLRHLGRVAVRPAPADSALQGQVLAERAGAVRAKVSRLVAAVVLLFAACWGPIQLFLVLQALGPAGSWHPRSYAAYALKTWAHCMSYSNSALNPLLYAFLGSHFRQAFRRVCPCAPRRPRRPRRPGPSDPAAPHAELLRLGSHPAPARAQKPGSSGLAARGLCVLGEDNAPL
Chain of Muscarinic acetylcholine receptor M1 (Homo sapiens) (P11229 whole entry, looked up): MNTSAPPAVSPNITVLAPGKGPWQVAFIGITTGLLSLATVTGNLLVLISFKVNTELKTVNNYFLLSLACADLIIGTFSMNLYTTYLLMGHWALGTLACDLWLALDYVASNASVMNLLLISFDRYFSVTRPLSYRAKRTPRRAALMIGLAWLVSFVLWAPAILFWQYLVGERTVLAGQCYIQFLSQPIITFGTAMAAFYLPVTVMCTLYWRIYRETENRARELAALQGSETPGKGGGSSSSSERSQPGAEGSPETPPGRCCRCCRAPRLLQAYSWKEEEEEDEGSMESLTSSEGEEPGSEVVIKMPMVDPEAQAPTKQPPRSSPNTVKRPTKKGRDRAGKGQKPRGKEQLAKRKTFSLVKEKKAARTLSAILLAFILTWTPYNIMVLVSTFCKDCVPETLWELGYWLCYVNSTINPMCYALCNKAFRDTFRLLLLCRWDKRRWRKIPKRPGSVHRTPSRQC
Chain of D(2) dopamine receptor (Homo sapiens) (P14416 whole entry, looked up): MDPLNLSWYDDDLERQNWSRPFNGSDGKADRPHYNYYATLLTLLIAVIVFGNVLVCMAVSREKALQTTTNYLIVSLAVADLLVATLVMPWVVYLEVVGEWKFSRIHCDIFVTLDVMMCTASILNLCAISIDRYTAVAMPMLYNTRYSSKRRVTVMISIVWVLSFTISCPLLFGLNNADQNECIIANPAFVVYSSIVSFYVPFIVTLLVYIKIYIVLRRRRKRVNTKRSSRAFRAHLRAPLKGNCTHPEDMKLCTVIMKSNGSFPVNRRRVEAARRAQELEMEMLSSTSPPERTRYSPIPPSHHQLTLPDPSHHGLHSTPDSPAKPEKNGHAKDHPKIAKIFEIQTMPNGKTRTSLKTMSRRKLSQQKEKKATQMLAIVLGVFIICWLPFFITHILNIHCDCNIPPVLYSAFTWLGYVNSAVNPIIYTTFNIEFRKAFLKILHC
Chain of Beta-2 adrenergic receptor (Homo sapiens) (P07550 whole entry, looked up): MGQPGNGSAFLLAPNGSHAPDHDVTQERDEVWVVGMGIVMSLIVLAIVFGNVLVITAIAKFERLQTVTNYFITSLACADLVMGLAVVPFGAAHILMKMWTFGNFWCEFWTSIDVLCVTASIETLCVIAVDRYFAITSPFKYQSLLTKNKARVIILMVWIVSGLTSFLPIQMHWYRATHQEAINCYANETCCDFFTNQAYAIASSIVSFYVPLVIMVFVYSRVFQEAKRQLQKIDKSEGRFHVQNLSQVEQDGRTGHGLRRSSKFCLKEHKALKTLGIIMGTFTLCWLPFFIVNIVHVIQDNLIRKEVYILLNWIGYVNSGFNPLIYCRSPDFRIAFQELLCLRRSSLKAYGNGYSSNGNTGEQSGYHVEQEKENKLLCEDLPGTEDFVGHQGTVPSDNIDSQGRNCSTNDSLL

`O=CCCl`: the Potency result in assay [1], in assay [2], in [3], in assay [4], in assay [5] and in assay [6] was “inactive” throughout. Further, the Potency result in assay [7], in [8], in assay [9], in assay [10], in assay [11] and in assay [12] was “inactive” throughout. Moreover, the Potency result in assay [13], in [14], in assay [15], in assay [16] and in [17] was “inactive” each time.
As to `CC(C)(C)C(=O)C(Oc1ccc(Cl)cc1)n1cncn1` (stereo not drawn), the Potency entry in [1], in [2], in [3], in [4], in assay [5] and in assay [6] was “inactive” each time. In addition, the Potency entry in assay [7], in assay [8], in [9], in assay [18], in assay [11] and in assay [13] was “inactive” in each case. Besides, the Potency entry in assay [15], in assay [16] and in assay [17] was “inactive” throughout.
As for `Oc1c(Br)c(Br)c(Br)c(Br)c1Br`, the Potency in assay [1] is 30.8 µM (active); in assay [7], 23.1 µM (active); in assay [12], 30 µM (active). Further, the Potency result in assay [2], in [3], in assay [4], in assay [5], in assay [6] and in [8] was “inactive” in each case. The Potency entry in assay [10], in assay [16], in [17] and in [19] was “inactive” throughout.
`Nc1ccccc1-c1ccccc1`: the Potency entry in assay [1], in [2], in [3], in assay [4], in assay [5] and in assay [6] was “inactive” in each case. Besides, the Potency result in assay [7], in assay [8], in assay [9], in assay [18], in [11] and in [12] was “inactive” each time. Moreover, the Potency entry in assay [13], in [14], in assay [15], in [16], in [17] and in assay [19] was “inactive” in each case.
Take `CNNC`: the Potency entry in assay [1], in [2], in assay [3], in assay [4], in assay [5] and in assay [6] was “inactive” each time. Besides, the Potency entry in assay [7], in assay [8], in assay [10], in assay [18], in assay [11] and in assay [12] was “inactive” each time. Further, the Potency result in [13], in assay [16], in assay [17] and in assay [19] was “inactive” each time.
On to `Cc1cccc(Cc2cnc[nH]2)c1C`, for which the Potency entry in assay [1], in assay [2], in assay [3], in assay [4], in [5] and in [6] was “inactive” each time. The Potency result in assay [7], in assay [8], in assay [9], in [18], in [11] and in assay [12] was “inactive” throughout. Further, the Potency entry in assay [13], in assay [14], in [16], in [17] and in assay [19] was “inactive” in each case.
In the case of `CC(C1CC1)C(O)(Cn1cncn1)c1ccc(Cl)cc1` (stereo not drawn), the Potency entry in assay [1], in [2], in assay [3], in [4], in [5] and in assay [6] was “inactive” throughout. In addition, the Potency result in assay [7], in [8], in assay [9], in assay [10], in assay [18] and in assay [12] was “inactive” throughout. Further, the Potency entry in assay [13], in assay [14], in assay [16], in [17] and in assay [19] was “inactive” each time.

The record behind these values is PubChem BioAssay (Tox21).
